FadD28 binding: M. tuberculosis FadD28 bisubstrate binding inhibition; 360,000 compounds, 0.22% hits; inhibition, % at 12.5 µM; FadD28 bisubstrate probe binding, fluorescence polarization; in the data active = inhibition above about 8.5%, passing the limit was not always enough
Mtb BioA inh: inhibitors of Mycobacterium tuberculosis BioA enzyme; purified M. tuberculosis BioA enzyme, plate reader; inhibition, % at 9.99 µM; 360,000 compounds, 0.096% hits; AID 602481; in the data active = inhibition above about 40%
PrP UTR inh: suppresses PrP 5' UTR mRNA reporter expression; cell-based PrP 5' UTR mRNA reporter, plate reader; inhibition, % (no concentration beside the values); 340,000 compounds, 0.35% hits; AID 488862; in the data active = inhibition above about 52%; note: 0 = median of the neutral control wells
TcdB inh: blocks C. difficile toxin B glycohydrolase activity | inhibition, % at 9.99 µM | TcdB glycohydrolase enzymatic assay, plate reader | 350,000 compounds, 0.24% hits | P18177; in the data active = inhibition above about 10%
PriA SSB inh: blocks PriA binding to SSB C-terminal tail; 430,000 compounds, 0.6% hits; AID 1272365; inhibition, % at 33 µM; AlphaScreen SSBct-PriA binding, biotinylated peptide; in the data active = inhibition mostly above about 37%, no sharp cut-off; inactive = mostly below about 20%;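 note: plate controls were negative control peptide for no effect and reference peptide for full effect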
Mtb hypoxia rep: inhibitors of hypoxia-regulated fluorescent reporter in Mycobacterium tuberculosis; AID 1159583; M. tuberculosis hypoxia-regulated fluorescent reporter, fluorescence; fluorescence inhibition, % (no concentration beside the values); 300,000 compounds, 0.1% hits; in the data active = fluorescence inhibition mostly above about 23%, no sharp cut-off; inactive = mostly below about 17%
* = called active by the depositor; i = inactive; / = no result given; ! = not confirmed by another sample. A selection: hits, their analogues and other compounds. The true share with any hit is near 1%.

SMILES	FadD28 binding	Mtb BioA inh	PrP UTR inh	TcdB inh	PriA SSB inh	Mtb hypoxia rep
N#Cc1nc(COc2ccc(F)cc2)oc1N1CCCCC1	-1	/	-4	1	17	7
C=C(C)CSc1nnc(CCNC(=O)OC(C)(C)C)o1	-1	-2	-8	0	-10	25
O=C(O)c1cccc(-c2ccc(/C=N/Nc3ccc([N+](=O)[O-])cc3)o2)c1	23*	2	-14	2	i	/
Cc1ccc2c(c1)c1cccc3c1n2CCN3CCC(N)=O	2	/	-99	/	58*	/
C[C@H]1CN([C@@H](C)CO)S(=O)(=O)c2ccc(-c3ccccc3F)cc2O[C@@H]1CN(C)Cc1cccnc1	/	1	/	0	/	/
Cc1cc(C)c2sc(N(CCCN(C)C)C(=O)c3ccc(S(=O)(=O)N(C)C4CCCCC4)cc3)nc2c1	-7	1	-22	1	40*!	38*
Cc1ccnc(Nc2nc(-c3ccccn3)cs2)c1	/	/	/	/	147*	/
CN(C)CCOCCOc1ccc(Cl)cc1Br	-2	0	-4	2	-3	8
CC(=O)Oc1ccc2nc(/C=C/c3ccc(C=O)cc3)oc(=O)c2c1	-6	0	-43	3	0	0
CCOc1ccc(NC(=O)Nc2ccc(Br)cn2)cc1	0	/	-35	1	82*	-5
O=C(c1ccoc1)N1CCSC(c2ccccc2)CC1 (stereo unspecified)	/	/	/	/	9	/
O=C(Cc1cccs1)Nc1cc(S(=O)(=O)N2CCCCC2)ccc1Cl	1	-1	0	0	-13	3
c1ccc(-c2csc(Nc3cccnc3)n2)nc1	-3	1	/	/	71*	6
CSc1nc2c(cc1C#N)CCC2	-1	-1	-38	1	-3	17
COc1cccc(/C=N/n2c(C3CCCCC3)n[nH]c2=S)c1OC	0	/	-15	1	/	/
O=S(=O)(c1ccccc1)N1CCN=C1SCc1ccccc1	-2	/	-7	10*	-31	1
COc1cccc(S(=O)(=O)N(C)C[C@@H]2Oc3cc(C4=CCCC4)ccc3S(=O)(=O)N([C@H](C)CO)C[C@@H]2C)c1	/	-2	/	0	/	/
O=C(CN1C(=O)NC2(CCCC2)C1=O)Nc1nc(-c2ccccn2)cs1	/	/	/	/	98*	/
CN(c1ccccc1)S(=O)(=O)c1cccc(C(=O)NCCc2ccc(O)c(O)c2)c1	-1	/	-17	15*	5	14
Cc1cc(Nc2ccccc2)c2c([N+](=O)[O-])c(C)cc(C)c2n1	0	-2	-8	/	15	/
COc1cccc2c1C(=O)c1c(O)c3c(c(O)c1C2=O)CC(O)(C(C)=NO)CC3OC1CC(N)C(O)C(C)O1 (stereo unspecified)	63*	/	-6	-24	38	/
CC(=O)Oc1ccc2nc(/C=C/c3ccccc3)oc(=O)c2c1	-1	-4	-17	12*	5	0
C[C@@H]1CN([C@@H](C)CO)C(=O)c2cc(N(C)C)ccc2O[C@@H]1CN(C)S(=O)(=O)c1ccc(F)cc1	/	1	/	-3	/	/
NS(=O)(=O)c1ccc(CCNC(=O)c2ccc(CS(=O)(=O)c3ccc(Br)cc3)o2)cc1	-5	0	-18	12*	-16	-9
COc1ccc(CCNc2oc(COc3ccc(Br)cc3)nc2C#N)cc1OC	0	2	-2	-1	19	/
SMILES	FadD28 binding	Mtb BioA inh	PrP UTR inh	TcdB inh	PriA SSB inh	Mtb hypoxia rep
CC(=NNc1ccc(C(=O)c2c(C)cc3ccccn23)cc1[N+](=O)[O-])c1ccc(O)cc1	/	/	/	/	2	3
COc1ccc(C2c3c(-c4ccccc4O)n[nH]c3C(=O)N2Cc2ccco2)cc1OC (stereo unspecified)	-1	/	2	0	18	7
O=C(c1cnn2ccccc12)N1CCN(C(=O)C2(c3ccccc3)CCOCC2)CC1	/	/	/	/	3	/
Cc1ccc(S(=O)(=O)N=C2C=C(Nc3ccc(O)cc3)C(=O)c3ccccc32)cc1	/	/	/	/	64*	/
COc1cc(CNCCc2c[nH]c3ccccc23)ccc1OCc1ccccc1F	-1	3	-14	2	38*	4
COCCNc1oc(/C=C/c2ccccc2)nc1C#N	1	/	-106	12*	-14	-15
CCn1ccc(C(=O)Nc2nnc(-c3ccno3)o2)n1	/	/	/	/	28*	/
